Results on 1 sequence are retold here after paper PMC7862700, “An all-to-all approach to the identification of sequence-specific readers for epigenetic DNA modifications on cytosine”.

Common to all, as to assay: DAPPL (digital affinity profiling via proximity ligation, sequencing); 10 mM Tris-HCl pH 7.5, 50 mM NaCl, 1 mM DTT, 4% glycerol, room temperature, 30 min; GST-TFs on glutathione beads, 16-mer random dsDNA library, 0.1% formaldehyde crosslink after washing; high values mean tight binding
What all share (conditions): protein: recombinant; tags: N-terminal GST; dsDNA, one strand shown

Assay [1] addresses T1, ELK1 (Homo sapiens, UniProt P19419 1-428).
T1 sequence: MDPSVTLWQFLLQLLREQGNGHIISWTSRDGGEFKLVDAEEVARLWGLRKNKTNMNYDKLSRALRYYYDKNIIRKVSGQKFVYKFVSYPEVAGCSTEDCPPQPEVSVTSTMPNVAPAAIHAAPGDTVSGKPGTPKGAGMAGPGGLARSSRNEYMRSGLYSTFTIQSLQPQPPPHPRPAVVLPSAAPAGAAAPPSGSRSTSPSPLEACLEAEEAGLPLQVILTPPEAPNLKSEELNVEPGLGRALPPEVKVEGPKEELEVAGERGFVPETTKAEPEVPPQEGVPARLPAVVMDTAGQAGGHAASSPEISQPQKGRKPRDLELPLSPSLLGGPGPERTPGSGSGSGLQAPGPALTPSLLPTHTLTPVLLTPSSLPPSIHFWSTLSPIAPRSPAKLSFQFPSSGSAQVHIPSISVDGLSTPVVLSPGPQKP
Summed up:
(§1)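 GST fusions of human transcription factors were expressed in yeast and captured with glutathione beads. Once given DNA barcodes and pooled alongside a tag-only sample, they were incubated for 30 min at room temperature with 200 nmole of a random double-stranded 16-mer DNA library in Tris/NaCl/DTT/glycerol buffer, then washed, crosslinked (0.1% formaldehyde), proximity-ligated, PCR-amplified and sequenced on an Illumina NextSeq500. The binding signal of each hexamer is its read frequency for a factor divided by its frequency for the tag-only sample.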

The target in assay [2] is T2, GABPA (Homo sapiens, UniProt Q06546 1-454).
T2 sequence: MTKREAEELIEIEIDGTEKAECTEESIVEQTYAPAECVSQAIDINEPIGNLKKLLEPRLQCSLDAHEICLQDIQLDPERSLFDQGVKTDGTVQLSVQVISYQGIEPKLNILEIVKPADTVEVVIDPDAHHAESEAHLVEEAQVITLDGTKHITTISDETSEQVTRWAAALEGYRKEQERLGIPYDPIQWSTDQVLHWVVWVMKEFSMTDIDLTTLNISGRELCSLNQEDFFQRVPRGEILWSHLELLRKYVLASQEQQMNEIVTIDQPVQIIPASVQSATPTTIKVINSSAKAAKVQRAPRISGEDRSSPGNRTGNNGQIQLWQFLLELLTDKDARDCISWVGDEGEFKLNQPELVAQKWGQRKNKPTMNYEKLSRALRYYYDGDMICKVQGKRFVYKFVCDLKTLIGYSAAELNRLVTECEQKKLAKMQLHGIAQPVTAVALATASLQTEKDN
A digest of the protocol: as §1

Assay [3] deals with T3, ERG (Homo sapiens, UniProt P11308 1-479).
T3 sequence: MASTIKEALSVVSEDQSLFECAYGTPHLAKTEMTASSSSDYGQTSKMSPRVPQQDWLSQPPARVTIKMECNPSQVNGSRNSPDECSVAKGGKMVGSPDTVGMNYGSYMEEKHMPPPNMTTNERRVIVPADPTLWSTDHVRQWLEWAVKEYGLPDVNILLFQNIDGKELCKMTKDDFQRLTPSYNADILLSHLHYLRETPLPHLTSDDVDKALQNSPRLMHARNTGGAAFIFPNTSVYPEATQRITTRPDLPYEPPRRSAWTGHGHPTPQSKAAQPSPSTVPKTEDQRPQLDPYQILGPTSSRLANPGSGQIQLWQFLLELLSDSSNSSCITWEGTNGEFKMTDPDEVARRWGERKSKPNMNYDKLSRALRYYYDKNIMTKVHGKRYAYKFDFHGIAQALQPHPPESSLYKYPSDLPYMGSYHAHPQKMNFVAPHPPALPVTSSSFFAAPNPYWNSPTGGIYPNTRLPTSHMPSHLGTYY
Summed up: as §1

Assay [4] addresses ELF1 (Homo sapiens, UniProt P32519 1-619). A digest of the protocol:
as §1

For assay [5], the target named is T4, EHF (Homo sapiens, UniProt Q9NZC4 1-300).
T4 sequence: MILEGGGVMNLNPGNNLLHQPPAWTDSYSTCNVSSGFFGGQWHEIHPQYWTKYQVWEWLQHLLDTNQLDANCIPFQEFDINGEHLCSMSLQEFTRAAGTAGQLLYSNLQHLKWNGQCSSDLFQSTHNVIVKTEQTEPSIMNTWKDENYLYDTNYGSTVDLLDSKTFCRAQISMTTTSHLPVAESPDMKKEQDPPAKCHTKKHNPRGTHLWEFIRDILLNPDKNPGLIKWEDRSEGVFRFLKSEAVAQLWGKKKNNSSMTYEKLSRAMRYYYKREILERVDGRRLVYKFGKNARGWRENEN
Summed up: as §1

Assay [6] addresses SPIB (Homo sapiens, UniProt Q01892 1-262). Summed up:
as §1

Assay [7] concerns the target ETV5 (Homo sapiens, UniProt P41161 1-510). A digest of the protocol: as §1
Assay [8] deals with ELF4 (Homo sapiens, UniProt Q99607 1-663). A digest of the protocol: as §1
Assay [9] addresses T5, ELK4 (Homo sapiens, UniProt P28324-2 1-405).
T5 sequence: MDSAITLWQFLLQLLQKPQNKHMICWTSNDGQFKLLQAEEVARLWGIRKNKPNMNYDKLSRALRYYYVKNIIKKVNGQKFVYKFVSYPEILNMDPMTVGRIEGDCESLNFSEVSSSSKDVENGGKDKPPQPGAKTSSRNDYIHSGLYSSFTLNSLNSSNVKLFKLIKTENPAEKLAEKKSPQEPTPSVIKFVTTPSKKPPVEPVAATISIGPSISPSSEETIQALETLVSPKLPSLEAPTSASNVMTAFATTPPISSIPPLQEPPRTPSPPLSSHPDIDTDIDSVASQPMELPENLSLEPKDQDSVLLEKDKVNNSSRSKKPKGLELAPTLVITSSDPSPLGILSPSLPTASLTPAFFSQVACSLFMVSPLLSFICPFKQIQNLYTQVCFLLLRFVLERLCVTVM
Summed up: as §1

Assay [10] deals with T6, ETV2 (Homo sapiens, UniProt O00321 1-342).
T6 sequence: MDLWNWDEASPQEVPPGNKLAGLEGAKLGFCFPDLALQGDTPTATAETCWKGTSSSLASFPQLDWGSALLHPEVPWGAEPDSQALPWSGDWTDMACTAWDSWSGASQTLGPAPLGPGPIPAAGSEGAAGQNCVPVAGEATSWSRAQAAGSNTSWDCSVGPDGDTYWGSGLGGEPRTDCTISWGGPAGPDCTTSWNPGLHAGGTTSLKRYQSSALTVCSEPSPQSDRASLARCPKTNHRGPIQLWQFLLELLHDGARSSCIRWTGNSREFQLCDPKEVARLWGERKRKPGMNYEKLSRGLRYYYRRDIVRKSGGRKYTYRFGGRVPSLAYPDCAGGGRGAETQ
A digest of the protocol:
as §1

The target of assay [11] is T7, ELF3 (Homo sapiens, UniProt P78545 1-371).
T7 sequence: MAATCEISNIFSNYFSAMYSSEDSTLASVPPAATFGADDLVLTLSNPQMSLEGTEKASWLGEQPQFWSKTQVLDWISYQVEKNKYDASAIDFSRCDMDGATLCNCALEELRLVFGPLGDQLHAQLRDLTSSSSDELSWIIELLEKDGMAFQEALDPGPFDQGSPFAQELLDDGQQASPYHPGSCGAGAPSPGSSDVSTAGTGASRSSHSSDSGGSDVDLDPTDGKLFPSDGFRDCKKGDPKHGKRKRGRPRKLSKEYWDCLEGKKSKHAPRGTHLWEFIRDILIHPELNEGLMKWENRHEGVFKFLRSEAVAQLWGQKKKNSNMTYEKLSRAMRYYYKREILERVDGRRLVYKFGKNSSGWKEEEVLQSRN
A digest of the protocol:
as §1

The target in assay [12] is ETV1 (Homo sapiens, UniProt P50549 1-477). Summed up: as §1
For assay [13], the target named is T8, ERF (Homo sapiens, UniProt P50548 1-548).
T8 sequence: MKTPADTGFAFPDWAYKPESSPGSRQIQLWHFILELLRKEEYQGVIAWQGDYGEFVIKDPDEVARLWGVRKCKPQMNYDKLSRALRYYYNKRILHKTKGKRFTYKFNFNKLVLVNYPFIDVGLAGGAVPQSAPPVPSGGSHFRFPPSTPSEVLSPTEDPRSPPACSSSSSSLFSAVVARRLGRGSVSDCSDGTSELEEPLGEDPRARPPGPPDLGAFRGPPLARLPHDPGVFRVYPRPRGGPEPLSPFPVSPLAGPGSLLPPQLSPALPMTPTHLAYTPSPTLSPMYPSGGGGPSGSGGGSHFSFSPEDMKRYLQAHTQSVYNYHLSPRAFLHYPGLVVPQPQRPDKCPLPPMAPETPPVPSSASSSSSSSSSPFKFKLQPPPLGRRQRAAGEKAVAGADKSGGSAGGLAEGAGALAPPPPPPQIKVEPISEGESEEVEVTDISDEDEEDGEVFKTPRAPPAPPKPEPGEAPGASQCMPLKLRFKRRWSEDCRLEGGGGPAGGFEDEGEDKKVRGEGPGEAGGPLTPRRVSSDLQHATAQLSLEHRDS
A digest of the protocol:
as §1

Assay [14] deals with T9, ETV3L (Homo sapiens, UniProt Q6ZN32 1-361).
T9 sequence: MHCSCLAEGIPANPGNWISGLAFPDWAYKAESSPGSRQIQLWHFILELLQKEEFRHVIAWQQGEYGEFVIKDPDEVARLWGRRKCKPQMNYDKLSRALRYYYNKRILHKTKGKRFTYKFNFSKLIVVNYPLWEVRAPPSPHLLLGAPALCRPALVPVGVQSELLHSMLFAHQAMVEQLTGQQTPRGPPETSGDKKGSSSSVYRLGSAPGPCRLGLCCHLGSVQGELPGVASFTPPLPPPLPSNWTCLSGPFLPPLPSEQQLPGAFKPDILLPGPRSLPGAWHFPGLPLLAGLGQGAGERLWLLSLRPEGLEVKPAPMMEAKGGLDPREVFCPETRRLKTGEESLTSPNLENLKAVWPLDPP
Summed up:
as §1

The target of assay [15] is T10, ETS2 (Homo sapiens, UniProt P15036 1-469).
T10 sequence: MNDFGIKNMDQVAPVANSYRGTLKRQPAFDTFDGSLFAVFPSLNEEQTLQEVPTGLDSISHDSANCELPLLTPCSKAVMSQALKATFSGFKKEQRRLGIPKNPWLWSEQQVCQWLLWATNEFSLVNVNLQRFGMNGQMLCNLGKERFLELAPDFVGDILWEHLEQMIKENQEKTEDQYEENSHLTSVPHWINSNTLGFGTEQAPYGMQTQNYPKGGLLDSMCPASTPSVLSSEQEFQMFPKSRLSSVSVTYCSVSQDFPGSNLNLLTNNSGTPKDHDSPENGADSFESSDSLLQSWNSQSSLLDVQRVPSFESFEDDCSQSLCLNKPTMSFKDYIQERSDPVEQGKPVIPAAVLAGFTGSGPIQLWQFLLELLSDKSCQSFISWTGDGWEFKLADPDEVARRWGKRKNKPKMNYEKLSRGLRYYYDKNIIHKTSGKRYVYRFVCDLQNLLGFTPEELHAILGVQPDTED
Summed up: as §1

Assay [16] has as its target T11, SPDEF (Homo sapiens, UniProt O95238 1-335).
T11 sequence: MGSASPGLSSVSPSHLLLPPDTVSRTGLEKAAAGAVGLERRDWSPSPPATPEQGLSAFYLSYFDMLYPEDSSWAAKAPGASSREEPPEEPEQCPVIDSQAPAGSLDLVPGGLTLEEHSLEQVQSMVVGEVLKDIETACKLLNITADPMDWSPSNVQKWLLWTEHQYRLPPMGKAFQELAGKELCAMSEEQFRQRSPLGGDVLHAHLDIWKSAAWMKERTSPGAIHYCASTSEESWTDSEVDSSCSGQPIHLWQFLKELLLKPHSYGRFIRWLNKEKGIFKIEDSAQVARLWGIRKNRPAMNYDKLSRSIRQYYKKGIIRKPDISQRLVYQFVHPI
Summed up:
as §1

For assay [17], the target named is T12, ETV7 (Homo sapiens, UniProt Q9Y603 1-341).
T12 sequence: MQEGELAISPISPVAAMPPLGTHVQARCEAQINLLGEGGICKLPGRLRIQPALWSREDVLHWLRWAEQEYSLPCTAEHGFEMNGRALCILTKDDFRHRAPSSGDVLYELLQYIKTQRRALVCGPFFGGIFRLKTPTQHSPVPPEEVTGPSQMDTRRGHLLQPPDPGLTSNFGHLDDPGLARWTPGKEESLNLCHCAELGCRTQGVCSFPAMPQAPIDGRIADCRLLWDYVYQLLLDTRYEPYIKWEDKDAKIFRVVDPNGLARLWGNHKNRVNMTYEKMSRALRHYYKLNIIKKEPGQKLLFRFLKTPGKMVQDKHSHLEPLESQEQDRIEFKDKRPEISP
A digest of the protocol: as §1

Assay [18] concerns the target T13, ETV3 (Homo sapiens, UniProt P41162-2 1-143).
T13 sequence: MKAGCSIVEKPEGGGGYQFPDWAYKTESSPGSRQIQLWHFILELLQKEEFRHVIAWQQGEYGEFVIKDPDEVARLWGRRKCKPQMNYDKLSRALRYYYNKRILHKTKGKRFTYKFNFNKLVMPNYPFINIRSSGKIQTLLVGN
Summed up: as §1

Assay [19] has as its target ETV6 (Homo sapiens, UniProt P41212 1-452). Summed up:
as §1

Sequence of ELF1 (P32519 whole entry): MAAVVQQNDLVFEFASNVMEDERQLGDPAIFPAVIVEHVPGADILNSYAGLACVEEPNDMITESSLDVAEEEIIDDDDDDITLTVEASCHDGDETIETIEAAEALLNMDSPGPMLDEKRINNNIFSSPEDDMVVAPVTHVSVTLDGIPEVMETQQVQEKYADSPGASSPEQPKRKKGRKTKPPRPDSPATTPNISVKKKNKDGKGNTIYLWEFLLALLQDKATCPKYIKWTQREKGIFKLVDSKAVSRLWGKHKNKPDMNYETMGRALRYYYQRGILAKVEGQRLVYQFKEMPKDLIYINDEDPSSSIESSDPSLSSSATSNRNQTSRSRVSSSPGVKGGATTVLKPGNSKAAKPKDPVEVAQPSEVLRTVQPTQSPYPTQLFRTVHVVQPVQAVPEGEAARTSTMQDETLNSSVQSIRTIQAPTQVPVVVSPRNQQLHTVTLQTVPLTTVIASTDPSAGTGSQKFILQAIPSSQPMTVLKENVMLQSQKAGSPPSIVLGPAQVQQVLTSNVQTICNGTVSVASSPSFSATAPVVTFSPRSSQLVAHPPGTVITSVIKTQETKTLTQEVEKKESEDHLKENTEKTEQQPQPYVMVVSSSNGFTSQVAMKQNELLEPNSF
Sequence of ELF4 (Q99607 whole entry): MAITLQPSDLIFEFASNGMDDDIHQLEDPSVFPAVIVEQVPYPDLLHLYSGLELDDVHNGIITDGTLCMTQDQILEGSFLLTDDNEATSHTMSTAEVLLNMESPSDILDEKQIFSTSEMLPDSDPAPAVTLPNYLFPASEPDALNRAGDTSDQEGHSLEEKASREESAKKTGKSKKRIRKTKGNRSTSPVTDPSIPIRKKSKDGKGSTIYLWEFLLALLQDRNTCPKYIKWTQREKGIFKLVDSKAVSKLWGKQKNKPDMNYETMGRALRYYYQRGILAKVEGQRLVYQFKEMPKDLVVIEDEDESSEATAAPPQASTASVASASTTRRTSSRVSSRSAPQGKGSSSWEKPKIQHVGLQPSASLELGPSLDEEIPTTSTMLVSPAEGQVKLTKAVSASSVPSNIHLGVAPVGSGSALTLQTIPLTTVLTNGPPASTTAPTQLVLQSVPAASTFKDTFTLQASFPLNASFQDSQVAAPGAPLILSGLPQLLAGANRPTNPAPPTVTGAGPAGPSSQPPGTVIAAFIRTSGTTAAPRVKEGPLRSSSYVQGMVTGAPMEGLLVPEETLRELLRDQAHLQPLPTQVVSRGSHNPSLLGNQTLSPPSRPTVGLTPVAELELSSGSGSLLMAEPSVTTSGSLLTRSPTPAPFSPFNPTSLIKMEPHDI
Sequence of ETV5 (P41161 whole entry): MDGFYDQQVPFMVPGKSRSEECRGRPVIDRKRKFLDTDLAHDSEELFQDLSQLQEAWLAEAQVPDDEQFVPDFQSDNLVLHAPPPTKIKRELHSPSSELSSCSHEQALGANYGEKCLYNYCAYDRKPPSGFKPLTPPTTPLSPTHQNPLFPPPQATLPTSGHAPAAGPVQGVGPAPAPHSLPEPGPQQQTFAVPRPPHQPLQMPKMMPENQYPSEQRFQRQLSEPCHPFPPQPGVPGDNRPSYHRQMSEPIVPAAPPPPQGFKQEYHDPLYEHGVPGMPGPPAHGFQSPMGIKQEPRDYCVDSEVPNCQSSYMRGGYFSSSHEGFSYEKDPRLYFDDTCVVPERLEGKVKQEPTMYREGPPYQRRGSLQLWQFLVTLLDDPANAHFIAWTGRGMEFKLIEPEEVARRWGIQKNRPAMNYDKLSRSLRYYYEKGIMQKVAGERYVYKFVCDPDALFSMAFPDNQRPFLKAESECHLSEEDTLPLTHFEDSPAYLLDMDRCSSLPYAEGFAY
Sequence of ETV1 (P50549 whole entry): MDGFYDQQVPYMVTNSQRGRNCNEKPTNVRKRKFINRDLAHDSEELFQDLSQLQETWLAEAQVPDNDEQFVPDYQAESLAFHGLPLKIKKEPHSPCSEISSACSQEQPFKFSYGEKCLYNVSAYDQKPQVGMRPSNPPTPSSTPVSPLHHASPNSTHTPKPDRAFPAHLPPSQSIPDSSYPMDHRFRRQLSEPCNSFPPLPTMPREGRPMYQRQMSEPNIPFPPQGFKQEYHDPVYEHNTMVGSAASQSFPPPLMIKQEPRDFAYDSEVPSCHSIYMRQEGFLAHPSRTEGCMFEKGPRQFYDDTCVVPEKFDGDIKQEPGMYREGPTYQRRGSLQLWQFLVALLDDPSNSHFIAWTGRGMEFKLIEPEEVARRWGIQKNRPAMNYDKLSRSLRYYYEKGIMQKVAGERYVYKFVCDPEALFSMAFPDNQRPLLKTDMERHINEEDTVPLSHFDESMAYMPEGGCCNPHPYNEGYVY
Sequence of SPIB (Q01892 whole entry): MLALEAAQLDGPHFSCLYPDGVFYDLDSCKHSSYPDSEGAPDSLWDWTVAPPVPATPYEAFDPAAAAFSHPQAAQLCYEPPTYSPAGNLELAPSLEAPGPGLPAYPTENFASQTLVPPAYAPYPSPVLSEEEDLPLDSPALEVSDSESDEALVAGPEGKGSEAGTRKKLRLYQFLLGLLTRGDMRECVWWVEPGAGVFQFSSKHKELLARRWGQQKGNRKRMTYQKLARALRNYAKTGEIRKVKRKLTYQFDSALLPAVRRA
Sequence of ETV6 (P41212 whole entry): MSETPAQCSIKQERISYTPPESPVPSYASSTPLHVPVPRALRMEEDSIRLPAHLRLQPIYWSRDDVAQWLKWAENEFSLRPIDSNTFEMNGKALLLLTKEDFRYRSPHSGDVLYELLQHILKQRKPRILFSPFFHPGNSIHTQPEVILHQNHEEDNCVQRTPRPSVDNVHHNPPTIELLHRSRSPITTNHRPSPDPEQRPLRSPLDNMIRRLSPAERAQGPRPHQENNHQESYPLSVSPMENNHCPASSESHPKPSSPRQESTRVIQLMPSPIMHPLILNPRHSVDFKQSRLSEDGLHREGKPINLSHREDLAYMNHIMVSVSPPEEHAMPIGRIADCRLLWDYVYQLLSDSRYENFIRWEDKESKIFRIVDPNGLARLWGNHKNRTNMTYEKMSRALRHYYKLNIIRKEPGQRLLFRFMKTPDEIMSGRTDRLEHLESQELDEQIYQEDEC

For the sequence TATGTC, the binding signal in assay [1] is 1.05 fold enrichment (6-mer frequency, TF over GST control); in assay [2], 1.17 fold enrichment (6-mer frequency, TF over GST control); in assay [3], 1.08 fold enrichment (6-mer frequency, TF over GST control); in assay [4] it was 1.11 fold enrichment (6-mer frequency, TF over GST control); in [5] it was 1.02 fold enrichment (6-mer frequency, TF over GST control); in [6], 1.16 fold enrichment (6-mer frequency, TF over GST control). Moreover, the binding signal in assay [7] was 1.07 fold enrichment (6-mer frequency, TF over GST control); in [8] it was 1.14 fold enrichment (6-mer frequency, TF over GST control); in assay [9], 1.05 fold enrichment (6-mer frequency, TF over GST control); in assay [10] it was 1.02 fold enrichment (6-mer frequency, TF over GST control); in assay [11], 1.06 fold enrichment (6-mer frequency, TF over GST control); in [12], 1.05 fold enrichment (6-mer frequency, TF over GST control). Besides, the binding signal in [13] is 1.08 fold enrichment (6-mer frequency, TF over GST control); in assay [14] it was 1.16 fold enrichment (6-mer frequency, TF over GST control); in [15] it was 1.13 fold enrichment (6-mer frequency, TF over GST control); in [16], 1.14 fold enrichment (6-mer frequency, TF over GST control); in [17], 1.06 fold enrichment (6-mer frequency, TF over GST control); in assay [18], 1.13 fold enrichment (6-mer frequency, TF over GST control). Also, the binding signal in [19] was 1.07 fold enrichment (6-mer frequency, TF over GST control).
